# JMJD2A Tudor: JMJD2A Tudor domain (human) inhibition | hit rate 4.4% among 390,000 | AID 504339 | Potency, µM (doses to about 114 µM), for inactives: at the top dose activity change, negative = inhibition, most hits filed as inhibitors | AlphaScreen JMJD2A-Tudor / H3K4me3 peptide binding; note: % is set by controls: 0 for no effect and ±100 for the full control effect; nearly all actives have a fitted effect of over 50% in size
# BAZ2B inh: inhibitors of human BAZ2B bromodomain | hit rate 4.4% among 360,000 | AID 504333 | Q9UIF8 | AlphaScreen BAZ2B-H3K14Ac peptide displacement | Potency, µM (highest dose often 114 µM), without a hit: at the top dose activity change, negative = inhibition, most hits filed as inhibitors; note: % is set by controls: 0 for no effect and ±100 for the full control effect; nearly all actives have a fitted effect of over 60% in size
#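 Complex of BAZ2B and biotin-H3K14Ac (50 nM apiece) forms over 30 min at RT, then faces library compounds up to 110 uM for another 30 min; AlphaScreen beads added, 20 min dark incubation, luminescence read.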
# HP1b chromo inh: blocks HP1-beta chromodomain binding to methylated histone tails | hit rate 0.56% among 390,000 | P83916 | AlphaScreen HP1-beta / biotin-H3K9me3 peptide binding | Potency, µM (series often up to 114 µM), for inactives: at the highest dose activity change, negative = inhibition, hits mostly inhibitors; note: nearly all actives have a fitted effect of over 70% in size
# Target sequence (P83916 whole entry, looked up): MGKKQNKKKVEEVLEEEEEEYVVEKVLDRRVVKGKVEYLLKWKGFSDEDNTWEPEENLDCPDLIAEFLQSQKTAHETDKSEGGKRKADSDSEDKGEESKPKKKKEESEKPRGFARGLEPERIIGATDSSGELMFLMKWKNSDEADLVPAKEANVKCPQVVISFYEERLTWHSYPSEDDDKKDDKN
#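 Compound inhibition of the preformed complex between 50 nM HP1-beta and 50 nM biotinylated H3K9me3 peptide was read by AlphaScreen. Buffer was PBS pH 7.4 with 0.01% Tween-20. Incubations ran 30 min at room temperature, with 10 ug/mL donor/acceptor beads.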
# GLS inhibitor: inhibitors of human glutaminase (GLS); AID 624170; hit rate 0.21% among 410,000; O94925; GLS enzymatic activity, qHTS titration; Potency, µM (titrated, usually from 45.5 µM), for inactives: top-dose activity change, negative = inhibition, usual class: inhibitors; note: % is set by controls: 0 for no effect and ±100 for the full control effect
#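 Human kidney-isoform GLS in 45 mM KH2PO4 pH 8.2, 0.02% Tween-20, with compound, started with 1mM L-Glutamine (added stock). Glutamate oxidase/HRP/Amplex red coupled fluorescence read at start and after 30 min at RT.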
# G9a inh: inhibitors of human histone lysine methyltransferase G9a | hit rate 8.8% among 350,000 | Potency, µM (top dose mostly 102 µM), without a hit: at the highest dose activity, negative = inhibition, usual class: inhibitors | G9a H3K9 monomethylation, AlphaScreen, 2 h; note: % is set by controls: 0 for no effect and ±100 for the full control effect; nearly all actives have a fitted effect of over 75% in size
# Target sequence (Q96KQ7 913-1193 limits assumed): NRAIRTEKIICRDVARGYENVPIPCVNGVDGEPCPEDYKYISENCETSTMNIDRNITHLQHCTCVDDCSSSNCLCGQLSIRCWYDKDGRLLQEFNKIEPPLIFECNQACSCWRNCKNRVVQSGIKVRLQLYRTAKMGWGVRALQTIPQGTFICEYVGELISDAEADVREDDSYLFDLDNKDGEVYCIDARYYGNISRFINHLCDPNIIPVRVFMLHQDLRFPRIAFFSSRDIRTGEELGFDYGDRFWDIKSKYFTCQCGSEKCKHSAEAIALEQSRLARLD
#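 Methyltransferase reactions run at room temperature for 2 h (20 nM enzyme, 500 nM biotin-H3K9 peptide, 20 uM SAM) after a 15 min compound preincubation; product detected by AlphaScreen beads and anti-H3K9me1 antibody.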
# Active calls of the source: *; ? = inconclusive; / = no result shown; [ ] = another dose, or the depositor's remark. An excerpt weighted towards active compounds, which were near 10% of everything screened. Calls come from the whole dose curve; as a rule, active = well fitted curve in the direction sought with a large enough effect; inconclusive = small, poorly fitted or top-dose-only effect, or another doubt; inactive = no such curve, though single readings can be large; an effect the other way counts as inactive or inconclusive. Potency is the fitted concentration of half-maximal effect.
SMILES,JMJD2A Tudor,BAZ2B inh,HP1b chromo inh,GLS inhibitor,G9a inh
Cc1ccc(/C=N/NC(=O)c2cc(-c3ccncc3)nc3ccccc23)o1,-34.5%,?,26.8%,4.9%,44.7µM*
N#Cc1c(-c2ccc(F)cc2)cc(-c2cccs2)nc1SCC(=O)O,-23.8%,-34.6%,102.4%,17.0%,15.9%
Cc1cccc(Cn2ccc(N)n2)c1,-17.9%,6.9%,8.5%,-6.8%,-21.3%[12.7 µM]
CC(C)CC(=O)NC(c1cccs1)c1ccc2cccnc2c1O (centres undefined),50.1µM*,-0.5%,27.0%,-4.6%,9.8%
CCc1nc(C)ccc1OCC(=O)N1CCc2c([nH]c3ccccc23)C1c1ccccn1 (centres undefined),?,-13.1%,10.4%,5.5%,-5.3%
CC(=O)Nc1ccc2[nH]c3ccccc3c2c1,-10.7%,8.9%,9.6%,35.2%,12.2%
COc1cc2ccccc2cc1C(=O)N(CCN(C)C)c1nc2c(F)cc(F)cc2s1,?,?,-17.6%,2.5%,31.6µM*
C=CC[C@H]1Cc2c(cccc2[N+](=O)[O-])[C@H](CC=C)N1,-30.8%,39.8µM*,25.9%,0.3%,-10.1%[59 µM]
COc1ccc(CC(=O)NNC(=O)c2cccs2)cc1,-18.9%,12.6%,21.2%,5.0%,11.9%[59 µM]
CCC(Sc1nc(-c2ccccc2)cc(=O)[nH]1)C(=O)O (centres undefined),-17.8%,3.2%,18.3%,3.6%,0.8%[59 µM]
CC(C)NC(=O)COC(=O)/C=C/c1ccco1,-24.3%,?,0.8%,-10.6%,-18.3%[59 µM]
CCOC(=O)C1CCC(=O)N1Cc1c[nH]c2ccccc12 (centres undefined),/,/,/,5.0%,/
COc1cc2c(cc1OC)-c1cc(NC3CCCCCCC3)nc(=O)n1CC2,-20.3%,-29.0%,16.2%,-6.3%,44.7µM*
CN1CCc2c(sc(/N=C/c3c[nH]c4ccccc34)c2C(N)=O)C1,?,-27.7%,-26.6%,?,44.7µM*
CCC(C)n1c(/C=C/c2ccccc2)nc2ccccc21 (centres undefined),77.3%,95.1%,96.5%,-2.2%,77.3%[59 µM]
CC1CCCCC12NC(=S)N(c1ccccc1)N2 (centres undefined),11.2µM*,-15.2%,?,7.6%,/
Cc1ccc(C(=O)Nc2ccc(N3CCCC3)cc2)c(C)c1,50.1µM*,?,?,0.0%,/
Cc1ccc(N2C(=O)c3ccccc3C2O)nc1 (centres undefined),/,2.8%,/,/,?
Cc1cc(=O)oc2c(C)c(OCC(=O)NCCCn3ccnc3)ccc12,-19.4%,-17.1%[57.1 µM],34.0%,-5.1%,4.6%
O=C(N/C=C/c1ccco1)Nc1cccc(Cl)c1,?,?,5.8%,1.8%,50.1µM*
CCc1nc(Nc2ccccc2F)c2oc3ccccc3c2n1,-3.5%,56.2µM*,35.4%,0.2%,50.1µM*
CCOc1ccc(S(=O)(=O)Nc2cccc(C(=O)N3CCN(c4ccccc4O)CC3)c2)cc1,-18.8%,10.9%,-5.7%,9.3%,?
COc1ccc(/C=C/C(=O)NC(=S)NNC(=O)Cc2cccs2)cc1,12.5%,6.2%,41.3%,13.1%,31.6µM*
COc1cccc(CN2CCN(C(=O)c3ccco3)CC2)c1OC,5.62µM*,/,44.7µM*,-2.6%,/
Cc1ccc(NC(=O)COC(=O)c2ccc3c(=O)n4c(nc3c2)CCC4)c(Br)c1,0.0%,5.0%,44.5%,-3.5%,7.2%[2.33 µM]
SMILES,JMJD2A Tudor,BAZ2B inh,HP1b chromo inh,GLS inhibitor,G9a inh
O=C1[C@@H]2CSCN2C(=O)CN1Cc1ccc(F)cc1,-15.1%,1.1%,19.5%,9.1%,-7.6%[59 µM]
Cc1cc(Nc2ccccc2O)nc(C)n1,-16.9%,-12.2%,18.1%,27.1%,-10.7%[59 µM]
Cc1ccc(S(=O)(=O)N2CCN(C)CC2)cc1-c1nnc2c3ccccc3c(C)nn12,7.6%,10.6%,15.8%,0.1%,-0.9%
COc1ccc2nc(SC(C)C(=O)NCC(=O)Nc3ccc(F)c(F)c3F)[nH]c2c1 (centres undefined),-13.1%,9.4%,9.1%,0.8%,50.1µM*
Cc1ccc(-c2nc3ccccc3n2C)o1,-19.7%,-26.1%,14.9%,15.1%,12.6µM*
CCn1c(SCC(N)=O)nc2sc3c(c2c1=O)CCN(C)C3,-24.1%,-2.3%,30.7%,-22.5%,56.2µM*
O=C1C(Cl)=C(Nc2ccccc2)C(=O)c2ccccc21,-18.1%,?,-1.6%,-0.1%,?
CC1CCCCC1NC(=O)c1nn(C)c(=O)c2ccccc12 (centres undefined),-2.8%,-9.4%,41.3%,-1.0%,19.9%[59 µM]
Nn1c(SC/C=C/c2ccccc2)nnc1-c1ccccn1,20µM*,11.2µM*,31.1%,5.7%,28.2µM*
O=C(NNc1nc2cc3c(cc2s1)OCCO3)c1ccc(F)cc1,-13.9%,-9.1%,23.1%,-20.3%,50.1µM*
COc1ccc(-c2n[nH]c(=S)n2-c2ccc(C)cc2)cc1,?,-15.0%,-3.2%,-18.3%,0.891µM*
COc1ccc(C(=O)NCCc2c[nH]c3ccccc23)cc1OC,-18.9%,-34.0%,34.5%,31.5%,/
Cc1cc(C)c(OCC(O)CN2CCN(C(=O)c3ccccc3)CC2)c(C)c1 (centres undefined),22.4µM*,?,?,5.7%,20µM*
Nc1nc(SCC(=O)Nc2cc(-c3ccccc3)nn2-c2ccccc2)n[nH]1,-16.1%,2.5%,30.5%,17.4%,16.4%[59 µM]
CN(C)c1ccc(N=Nc2ccccc2C(=O)OCC(=O)N(C)C2CCCCC2)cc1,?,8.91µM*,-24.2%,0.3%,20µM*
CCOC(=O)c1cn2cccnc2n1,3.0%,1.5%,28.1%,-10.6%,8.1%
CN(CCOCCOc1ccc(F)cc1)Cc1ccccc1,12.6µM*,79.4µM*,?,14.9%,?
C[C@H](O)C(=O)Nc1c(I)c(C(=O)NC(CO)CO)c(I)c(C(=O)NC(CO)CO)c1I,/,/,/,-9.1%[20 µM],18.7%[21.5 µM]
Cn1c(=O)c2c(ncn2CC(=O)N/N=C/C=C/c2ccccc2)n(C)c1=O,39.8µM*,-1.2%,15.7%,8.5%,?
COC(=O)[C@]1(Cc2ccccc2)N[C@H](CN(C)S(=O)(=O)c2ccc(C(C)(C)C)cc2)[C@@H]2C(=O)N(Cc3ccccc3)C(=O)[C@@H]21,-9.4%,/,49.3%,2.7%,/
Cc1cccc(C)c1NC(=O)CN(c1c(C)cccc1C)S(C)(=O)=O,/,/,/,0.2%,/
O=C(N/N=C/c1cc2c(cc1[N+](=O)[O-])OCO2)c1ccc2c(c1)OCO2,-12.0%,6.4%,28.7%,1.0%,10.5%

# Screening data deposited in PubChem by National Center for Advancing Translational Sciences (NCATS).
